In PubChem BioAssay (NCATS):
Records with an inconclusive call do not appear. Active and inactive are the calls of the source. Calls come from the whole dose curve; as a rule, active = well fitted curve in the direction sought with a large enough effect; inconclusive = small, poorly fitted or top-dose-only effect, or another doubt; inactive = no such curve, though single readings can be large; an effect the other way counts as inactive or inconclusive.

Experiments:
Hek293T = assay: Primary qHTS to identify gynecologic anti-cancer compounds using libraries of approved drugs and bioactive compounds (AID 1345084); conditions: Gynecologic cancer cell panel viability, ATPlite luminescence, 48 h, control line for the selectivity index; series mostly up to 57.5 µM; note: nearly all actives have a fitted effect of over 55% in size
How it was run: (§1)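 Five-point cytotoxicity, 48 h drug exposure at 37 C, 5% CO2, on cells seeded 16 h beforehand. ATP content read by ATPlite luminescence.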

JEG-3 = assay: as above; conditions: Gynecologic cancer cell panel viability, ATPlite luminescence, 48 h; series mostly up to 57.5 µM
How it was run: as §1

OV90 = assay: as above; conditions: Gynecologic cancer cell panel viability, ATPlite luminescence, 48 h; series mostly up to 57.5 µM
How it was run: as §1

PA-1 = assay: as above; conditions: Gynecologic cancer cell panel viability, ATPlite luminescence, 48 h; series mostly up to 57.5 µM
How it was run: as §1

Tov-21-G = assay: as above; conditions: Gynecologic cancer cell panel viability, ATPlite luminescence, 48 h; series mostly up to 57.5 µM
How it was run: as §1

Tov112D = assay: as above; conditions: Gynecologic cancer cell panel viability, ATPlite luminescence, 48 h; series mostly up to 57.5 µM
How it was run: as §1

[1] = Drug repurposing screens with cells derived from glioblastoma tumor samples (AID 1345199); conditions: GBM patient neurospheres viability, ATP luminescence, 48 h; note: nearly all actives have a fitted effect of over 40% in size
How it was run: (§2)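 Primary testing used CD133+ neurospheres from four GBM patients, seven concentrations, 48 h exposure and ATP-based viability; confirmation added three slower-growing patient lines.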

astro = assay: as above; conditions: viability, ATP luminescence, 48 h; series mostly up to 45.9 µM
How it was run: as §2

SKOV3 = assay: Primary qHTS to identify gynecologic anti-cancer compounds using libraries of approved drugs and bioactive compounds (AID 1345084); conditions: Gynecologic cancer cell panel viability, ATPlite luminescence, 48 h; series mostly up to 57.5 µM; note: nearly all actives have a fitted effect of over 55% in size
How it was run: as §1

[2] = at 20 µM (top of the series), tumour line C
[3] = at 21.2 µM (top of the series), tumour line B
[4] = at 21.2 µM (top of the series), tumour line D
[5] = at 45.9 µM (top of the series), tumour line B
[6] = at 45.9 µM (top of the series), tumour line D
[7] = at 46.1 µM (top of the series), tumour line C
[8] = at 46 µM (top of the series), tumour line A
[9] = at 21.3 µM (top of the series), tumour line A
% is set by controls: 0 for no effect and ±100 for the full control effect; potency is the fitted concentration of half-maximal effect.

COc1cc(NS(=O)(=O)c2ccc(N)cc2)ncn1
inactive: Potency (Hek293T) | Potency (JEG-3) | Potency (OV90) | Potency (PA-1) | Potency (Tov-21-G) | Potency (Tov112D) | activity, negative = cell killing [1, 2] 5.16% | activity, negative = cell killing [1, 3] 4.65% | activity, negative = cell killing [1, 4] -16.4% | Potency (astro)

CNCCc1ccccn1
inactive: Potency (Hek293T) | Potency (JEG-3) | Potency (OV90) | Potency (PA-1) | Potency (Tov-21-G) | Potency (Tov112D) | activity, negative = cell killing [1, 2] -4.84% | activity, negative = cell killing [1, 3] -4.42% | activity, negative = cell killing [1, 4] -9.97% | Potency (astro)

COc1cc([C@H]2Oc3cc([C@H]4Oc5cc(O)cc(O)c5C(=O)[C@@H]4O)ccc3O[C@@H]2CO)ccc1O
inactive: Potency (Hek293T) | Potency (JEG-3) | Potency (OV90) | Potency (SKOV3) | Potency (Tov-21-G) | Potency (Tov112D) | activity, negative = cell killing [1, 5] -0.835% | activity, negative = cell killing [1, 6] -13.1% | activity, negative = cell killing [1, 7] -7.07%

Cc1ccc(S(=O)(=O)NC(=O)NC2CCCC2)cc1
inactive: Potency (Hek293T) | Potency (JEG-3) | Potency (OV90) | Potency (PA-1) | Potency (Tov-21-G) | Potency (Tov112D) | activity, negative = cell killing [1, 5] -10.4% | activity, negative = cell killing [1, 6] -9.83% | activity, negative = cell killing [1, 7] -7.67% | Potency (astro)

CC(C)(C)NC[C@H](O)COc1nsnc1N1CCOCC1
inactive: Potency (Hek293T) | Potency (JEG-3) | Potency (OV90) | Potency (PA-1) | Potency (Tov-21-G) | Potency (Tov112D) | activity, negative = cell killing [1, 5] -9.83% | activity, negative = cell killing [1, 6] -20.5% | activity, negative = cell killing [1, 7] -12.6% | Potency (astro)

CC(=O)NCCCCCC(=O)O
inactive: Potency (Hek293T) | Potency (JEG-3) | Potency (OV90) | Potency (PA-1) | Potency (Tov-21-G) | Potency (Tov112D) | activity, negative = cell killing [1, 5] -15.6% | activity, negative = cell killing [1, 6] -10% | activity, negative = cell killing [1, 8] -23.3% | activity, negative = cell killing [1, 7] -20.2% | Potency (astro)

CC(=O)O[C@]1(C(C)=O)CC[C@H]2[C@@H]3C=C(C)C4=CC(=O)CC[C@]4(C)[C@H]3CC[C@@]21C
inactive: Potency (Hek293T) | Potency (JEG-3) | Potency (OV90) | Potency (PA-1) | Potency (Tov-21-G) | Potency (Tov112D) | activity, negative = cell killing [1, 2] -0.988% | activity, negative = cell killing [1, 3] -20.3% | activity, negative = cell killing [1, 4] 13.6% | Potency (astro)

CCCCC(CC)CN1CN(CC(CC)CCCC)CC(C)(N)C1 (stereo not given)
inactive: Potency (Hek293T) | Potency (JEG-3) | Potency (OV90) | Potency (SKOV3) | Potency (Tov-21-G) | Potency (Tov112D) | activity, negative = cell killing [1, 2] -6.58% | activity, negative = cell killing [1, 3] -11% | activity, negative = cell killing [1, 4] -24%

Oc1ccc(Cl)cc1Cc1cc(Cl)ccc1O
inactive: Potency (Hek293T) | Potency (JEG-3) | Potency (OV90) | Potency (PA-1) | Potency (Tov-21-G) | Potency (Tov112D)
active: Potency (astro) 11.2 µM

CCc1oc2ccccc2c1C(=O)c1cc(I)c(O)c(I)c1
inactive: Potency (Hek293T) | Potency (JEG-3) | Potency (OV90) | Potency (PA-1) | Potency (Tov-21-G) | Potency (Tov112D) | activity, negative = cell killing [1, 7] -3.24%

Nc1ccc(S(=O)(=O)NCc2ccccc2)cc1
inactive: Potency (Hek293T) | Potency (JEG-3) | Potency (OV90) | Potency (PA-1) | Potency (Tov-21-G) | Potency (Tov112D) | activity, negative = cell killing [1, 5] 0.545% | activity, negative = cell killing [1, 6] -1.8% | activity, negative = cell killing [1, 7] -10.5% | Potency (astro)

CCCN(CCc1cccs1)[C@H]1CCc2c(O)cccc2C1
inactive: Potency (Hek293T) | Potency (JEG-3) | Potency (OV90) | Potency (PA-1) | Potency (Tov-21-G) | Potency (Tov112D) | Potency (astro)

COc1cc(C)nc(-n2nc(C)cc2OC)n1
inactive: Potency (Hek293T) | Potency (JEG-3) | Potency (OV90) | Potency (PA-1) | Potency (Tov-21-G) | Potency (Tov112D) | activity, negative = cell killing [1, 2] 16.5% | activity, negative = cell killing [1, 3] 1.89% | activity, negative = cell killing [1, 4] -16% | activity, negative = cell killing [1, 9] -15.4%

CCCCN=C(N)N=C(N)N
inactive: Potency (Hek293T) | Potency (JEG-3) | Potency (OV90) | Potency (PA-1) | Potency (Tov-21-G) | Potency (Tov112D) | activity, negative = cell killing [1, 5] -13.5% | activity, negative = cell killing [1, 6] -11% | activity, negative = cell killing [1, 7] -8.24%

O=C(Nc1cccc(C2=NCCN2)c1)Nc1cccc(C2=NCCN2)c1
inactive: Potency (Hek293T) | Potency (JEG-3) | Potency (OV90) | Potency (PA-1) | Potency (Tov112D) | activity, negative = cell killing [1, 5] 7.96% | activity, negative = cell killing [1, 6] -22.5% | activity, negative = cell killing [1, 8] 2.01% | activity, negative = cell killing [1, 7] -6.35%

NS(=O)(=O)c1cc(C(=O)O)cc(N2CCCC2)c1Oc1ccccc1
inactive: Potency (Hek293T) | Potency (JEG-3) | Potency (OV90) | Potency (PA-1) | Potency (Tov-21-G) | Potency (Tov112D) | activity, negative = cell killing [1, 2] 0.209% | activity, negative = cell killing [1, 3] -9.72% | activity, negative = cell killing [1, 4] -3.36% | activity, negative = cell killing [1, 9] -12.4% | Potency (astro)

Cc1cccc(C)c1NC(=O)CN1CCCCCC1
active: Potency ([1]; tumour line A) 35.5 µM
inactive: Potency (Hek293T) | Potency (JEG-3) | Potency (OV90) | Potency (PA-1) | Potency (Tov-21-G) | Potency (Tov112D) | activity, negative = cell killing [1, 5] -3.5% | activity, negative = cell killing [1, 6] -16.9% | activity, negative = cell killing [1, 7] -16.8% | Potency (astro)

O=C(O)Cc1csc(-c2ccc(Cl)cc2)n1
inactive: Potency (Hek293T) | Potency (JEG-3) | Potency (OV90) | Potency (PA-1) | Potency (Tov-21-G) | Potency (Tov112D) | activity, negative = cell killing [1, 5] -6.84% | activity, negative = cell killing [1, 6] 8.21% | activity, negative = cell killing [1, 8] -20.7% | activity, negative = cell killing [1, 7] -23.2% | Potency (astro)

C[C@H]1[C@H]2CC[C@H]3[C@@H]4CC=C5C[C@@H](N(C)C)CC[C@]5(C)[C@H]4CC[C@]23CN1C
active: Potency (OV90) 15.8 µM
inactive: Potency (Hek293T) | Potency (JEG-3) | Potency (PA-1) | Potency (Tov112D) | activity, negative = cell killing [1, 5] 0.435% | activity, negative = cell killing [1, 7] -23.5% | Potency (astro)

O=C1C(CCS(=O)c2ccccc2)C(=O)N(c2ccccc2)N1c1ccccc1 (stereo not given)
inactive: Potency (Hek293T) | Potency (JEG-3) | Potency (OV90) | Potency (PA-1) | Potency (Tov-21-G) | Potency (Tov112D) | activity, negative = cell killing [1, 2] 4.04% | activity, negative = cell killing [1, 3] 2.69% | activity, negative = cell killing [1, 4] 2.83% | activity, negative = cell killing [1, 9] -0.0177% | Potency (astro)
